Data on 22 compounds can be found in PubChem BioAssay.

Active and inactive are the calls of the source. Unless noted, the rule behind the calls is not given here.

Assay [1] has as its system XIP peptide (Xip251-270) binding. Description: XIP fragment 251-270 binding compounds – biochemical, small-molecule microarray, fluorescence 635/667 nm, 0.1 µg/mL protein, primary screen (AID 1182). The following applies: fluorescent protein binding, 635 nm, higher = more signal, called active from +8 up or from −8 down.
The subject of the next assay is XIP peptide (Xip251-270). Description: compounds binding XIP fragment 251-270 – biochemical, small-molecule microarray, fluorescence 635/667 nm, 0.5 µg/mL protein, primary screen (AID 1183). The following applies: fluorescence 635 nm, higher = more signal.
Assay [2] is described as follows: blood-stage malaria parasite viability loss – strain 3D7, DAPI fluorescence, 100 nL, primary screen (AID 1184).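 Note: parasites grown inside human red blood cells in medium with human serum.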 The note with it: P. falciparum 3D7 growth, 3 d, higher = more signal.
The target of assay [3] is Homeobox protein Hox-A13 (Mus musculus) (UniProt Q62424). The assay is described as follows: disruptors of Hoxa13 oligonucleotide interaction – biochemical, fluorescence polarization, labeled oligonucleotide, primary screen (AID 1185). The note with it: Hoxa13:DNA binding, 15 min, higher = more signal, called active from +8 up or from −8 down. (In fluorescence polarisation assays a small probe gives low polarisation when free and higher when bound to something large.)

A short description of assay [4]: blockers of DNA damage checkpoint Chk1 activation – imaging, HeLa, hydroxyurea, phospho-Chk1 antibody, percent positive cells, primary screen (AID 1186). The following applies: hydroxyurea-induced phospho-Chk1 immunofluorescence imaging, higher = more signal.
Assay [5] is described as follows: blockers of DNA damage checkpoint Chk1 activation – imaging, HeLa, hydroxyurea, phospho-Chk1 nuclear intensity, primary screen (AID 1187). The following applies: hydroxyurea-induced phospho-Chk1 immunofluorescence imaging, higher = more signal.

Homeobox protein Hox-A13 (Mus musculus), sequence (Q62424 whole entry, looked up): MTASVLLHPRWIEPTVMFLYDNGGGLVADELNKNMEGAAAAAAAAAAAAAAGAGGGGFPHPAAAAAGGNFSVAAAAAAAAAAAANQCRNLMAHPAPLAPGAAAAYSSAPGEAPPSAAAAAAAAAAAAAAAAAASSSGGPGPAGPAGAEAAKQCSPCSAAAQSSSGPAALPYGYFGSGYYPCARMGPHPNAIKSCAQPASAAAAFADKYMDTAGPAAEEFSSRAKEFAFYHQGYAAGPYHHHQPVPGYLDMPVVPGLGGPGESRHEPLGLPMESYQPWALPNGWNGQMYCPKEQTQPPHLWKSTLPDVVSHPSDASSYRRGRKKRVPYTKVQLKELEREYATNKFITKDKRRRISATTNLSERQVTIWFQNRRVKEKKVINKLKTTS

Take `O=C(N1CCOCC1)[C@@]1(CCS(=O)(=O)c2ccccc2)COC(c2ccc(OCCCO)cc2)=N1`: the composite z-score in assay [1] was 0.429 (inactive); in the assay on XIP peptide (Xip251-270), 0.599. In addition, the z-score in assay [2] was -1.34; in assay [3], -5.88 (inactive); in assay [4], 0.145 (inactive); in assay [5], 0.273 (inactive).
For `[N-]=[N+]=NCc1ccccc1[C@H]1OC(c2ccc(OCCCO)cc2)=N[C@@]1(Cc1ccccc1N=[N+]=[N-])C(=O)NCCN1CCOCC1`, the results for the composite z-score (in assay [1]; in the assay with XIP peptide (Xip251-270)) were 0.175 (inactive) and 0.795, respectively. Moreover, the z-score is -2.21 in assay [2], -3.06 (inactive) in assay [3], 0.0262 (inactive) in assay [4] and -0.0057 (inactive) in assay [5].
Take `Cc1ccccc1C(O)C1C=CC2C(=O)N(C)C(=O)C2N1Nc1ccc([N+](=O)[O-])cc1[N+](=O)[O-]` (configuration not stated): the composite z-score in assay [1] was 3.99 (inactive); with XIP peptide (Xip251-270), 0.476. Also, the z-score is 0.368 in assay [2], -4.08 (inactive) in assay [3], 0.348 (inactive) in assay [4] and -0.0828 (inactive) in assay [5].
Turning to `COc1ccc([Si](C)(C)[C@@H]2[C@@H](CC(=O)N(CCO)Cc3ccccc3)O[C@]3(C(=O)N(Cc4ccc(N5CCOC5=O)cc4)c4ccccc43)[C@H]2C)cc1`, the composite z-score was 2.73 (inactive) in assay [1] and 0.666 in the assay on XIP peptide (Xip251-270). For the same compound, the z-score was -0.352 in assay [2], -1.34 (inactive) in assay [3], -0.269 (inactive) in assay [4] and 0.0764 (inactive) in assay [5].
For the compound `COc1ccc([Si](C)(C)[C@@H]2[C@@H](CCO)O[C@]3(C(=O)N(Cc4ccc(N5C(=O)c6ccccc6Oc6ccccc65)cc4)c4ccccc43)[C@H]2C)cc1`, the composite z-score is 0.89 (inactive) in assay [1] and 0.294 in the assay with XIP peptide (Xip251-270). In addition, the z-score is -2.77 in assay [2], -1.06 (inactive) in assay [3], -0.42 (inactive) in assay [4] and -0.394 (inactive) in assay [5].
For `COC(=O)C(CC#Cc1ccc2c(c1)[C@]1(C(=O)N2)[C@H](C(=O)N2CCc3cc(OC)c(OC)cc3C2)[C@H]2C(=O)O[C@H](c3ccccc3)[C@H](c3ccccc3)N2[C@@H]1c1ccc(OCCO)cc1)C(=O)OC`, the composite z-score was 0.916 (inactive) in assay [1] and 0.761 in the assay with XIP peptide (Xip251-270). Moreover, the z-score was -1.76 in assay [2], -10.5 (active) in assay [3], -0.197 (inactive) in assay [4] and 0.277 (inactive) in assay [5].
Consider `COC(=O)[C@@]1(Cc2ccccc2)[C@H]2c3cc(C(=O)N4CCCC4)n(CCO)c3C[C@H]2CN1C(=O)c1ccccc1`, for which the composite z-score in assay [1] is 1.06 (inactive); in the assay on XIP peptide (Xip251-270), 0.824. The z-score in assay [2] is -1.29; in assay [3], -0.89 (inactive); in assay [4], -0.536 (inactive); in assay [5] it was -0.0989 (inactive).
In the case of `CCCNC(=O)[C@@H]1c2ccccc2C(=O)N(CC23CC4CC(CC(C4)C2)C3)[C@H]1c1ccc(CO)cc1`, the composite z-score in assay [1] is 1.67 (inactive); in the assay with XIP peptide (Xip251-270), 0.773. Moreover, the z-score was -2.3 in assay [2], -4.87 (inactive) in assay [3], 0.118 (inactive) in assay [4] and 0.0519 (inactive) in assay [5].
For `CC(C)c1ccc(NN2C(C(O)c3cccs3)C=CC3C(=O)N(c4ccccc4)C(=O)C32)cc1` (configuration not stated), the values for the composite z-score (in assay [1]; with XIP peptide (Xip251-270)) were 0.213 (inactive) and 0.499, respectively. The z-score is -0.512 in assay [2], -3.33 (inactive) in assay [3], 0.847 (inactive) in assay [4] and 0.219 (inactive) in assay [5].
Take `CC(C)C[C@@H]1NC(=O)[C@@H]2C[C@H](C(=O)NCc3ccc(F)cc3)[C@H](c3ccc(O)cc3)N2C1=O`: the composite z-score in assay [1] is 0.8 (inactive); with XIP peptide (Xip251-270), 0.655. Moreover, the z-score in assay [2] was -0.395; in assay [3], -1.41 (inactive); in assay [4], 0.13 (inactive); in assay [5] it was 0.0555 (inactive).
Consider `C=CCOc1ccc([C@@H]2CC=C(C(=O)OCC)[C@H](c3cccc(Br)c3)N2S(=O)(=O)c2ccc(C)cc2)cc1`, for which the composite z-score in assay [1] was -0.355 (inactive); in the assay on XIP peptide (Xip251-270) it was -0.498. The z-score in assay [2] is -1.94; in assay [3], 0.422 (inactive); in assay [4], -0.0778 (inactive); in assay [5], 0.295 (inactive).
In the case of `COC(=O)[C@@]1(Cc2ccccc2)[C@H]2c3cc(C(=O)N4CCCC4)n(Cc4ccccc4)c3C[C@H]2CN1C(=O)c1ccccc1`, the composite z-score in assay [1] is 3.1 (inactive); with XIP peptide (Xip251-270) it was -0.179. Further, the z-score in assay [2] was -1.12; in assay [3], -4.13 (inactive); in assay [4], 0.234 (inactive); in assay [5], 0.167 (inactive).
Regarding `Cc1ccc(F)cc1S(=O)(=O)N[C@@H]1CCN(C(=O)c2ccc(OC(C)C)cc2)C1`, the composite z-score in assay [1] is 0.615 (inactive); in the assay on XIP peptide (Xip251-270), 0.805. The z-score in assay [2] was -1.21; in assay [3], -5.21 (inactive); in assay [4], 0.0079 (inactive); in assay [5] it was -0.303 (inactive).
Consider `COC(=O)[C@@]1(Cc2ccc(F)cc2)[C@H]2c3cc(C(=O)N4CCCC4)n(Cc4ccccc4)c3C[C@H]2CN1C(=O)c1ccccc1`, for which the composite z-score in assay [1] was 0.0584 (inactive); with XIP peptide (Xip251-270) it was 0.703. The z-score in assay [2] was -0.443; in assay [3], -3.98 (inactive); in assay [4], -0.0167 (inactive); in assay [5], 0.0304 (inactive).
For the compound `C=C(C)[C@@H]1CC=C(C(O)C2C=CC3C(=O)N(C4CCCCC4)C(=O)C3N2Nc2ccc(OC)cc2)CC1` (some centres not stated), the composite z-score in assay [1] was 0.376 (inactive); in the assay on XIP peptide (Xip251-270), 0.505. Further, the z-score in assay [2] is -0.409; in assay [3], -3.47 (inactive); in assay [4] it was -0.385 (inactive); in assay [5] it was -0.393 (inactive).
In the case of `Cc1cc(C)c(C(O)C2C=CC3C(=O)N(c4ccccc4)C(=O)C3N2Nc2ccccc2)c(C)c1` (configuration not stated), the composite z-score in assay [1] was 0.733 (inactive); in the assay with XIP peptide (Xip251-270), 0.79. Further, the z-score is -0.0689 in assay [2], -3.33 (inactive) in assay [3], 0.826 (inactive) in assay [4] and 0.41 (inactive) in assay [5].
For the compound `COC(=O)[C@@]1(Cc2ccccc2N=[N+]=[N-])N=C(c2ccc(OCCCO)cc2)O[C@H]1c1ccccc1`, the composite z-score in assay [1] was 0.37 (inactive); in the assay with XIP peptide (Xip251-270), 0.601. Moreover, the z-score is -1.85 in assay [2], -3.98 (inactive) in assay [3], 0.069 (inactive) in assay [4] and -0.447 (inactive) in assay [5].
Turning to `C=CCOC(=O)[C@@H]1[C@H]2C(=O)O[C@H](c3ccccc3)[C@H](c3ccccc3)N2[C@H](c2ccc(OCCOC(=O)[C@@H]3C[C@@H]4C(=O)N[C@@H](CCCCNC(C)=O)C(=O)N4[C@@H]3c3ccc(O)cc3)cc2)[C@@]12C(=O)Nc1ccc(I)cc12`, the composite z-score in assay [1] was 0.0787 (inactive); in the assay on XIP peptide (Xip251-270), 0.794. Further, the z-score in assay [2] is -1.61; in assay [3] it was -0.385 (inactive); in assay [4], 0.552 (inactive); in assay [5], 0.882 (inactive).
As to `CN1C(=O)C2C=CC(C(O)C3CCCCC3)N(N(c3ccccc3)c3ccccc3)C2C1=O` (configuration not stated), the results for the composite z-score (in assay [1]; in the assay on XIP peptide (Xip251-270)) were -0.119 (inactive) and 0.63, respectively. In addition, the z-score in assay [2] was 0.721; in assay [3], -4.01 (inactive); in assay [4] it was 0.74 (inactive); in assay [5] it was -0.024 (inactive).
For the compound `COc1cc(C(O)C2C=CC3C(=O)N(C)C(=O)C3N2NC(=O)OC(C)(C)C)cc(OC)c1OC` (configuration not stated), the composite z-score in assay [1] is 1.56 (inactive); in the assay with XIP peptide (Xip251-270) it was 0.157. The z-score in assay [2] is -0.361; in assay [3], -1.27 (inactive); in assay [4], 0.873 (inactive); in assay [5], 0.571 (inactive).
`C=CCOC(=O)[C@@H]1[C@H]2C(=O)O[C@H](c3ccccc3)[C@H](c3ccccc3)N2[C@H](c2ccc(OCCOC(=O)[C@@H]3C[C@@H]4C(=O)N5CCC[C@H]5C(=O)N4[C@@H]3c3cccc(OCCO)c3)cc2)[C@@]12C(=O)Nc1ccc(I)cc12`: the figures for the composite z-score (in assay [1]; with XIP peptide (Xip251-270)) were 0.284 (inactive) and 0.632, respectively. Moreover, the z-score is -1.72 in assay [2], 1.17 (inactive) in assay [3], 0.021 (inactive) in assay [4] and 0.318 (inactive) in assay [5].
For `CN(C)CCCN1C(=O)[C@@]2(Cc3ccccc31)c1ccccc1C(=O)N(Cc1ccccc1)[C@H]2c1ccc(CO)cc1`, the composite z-score in assay [1] is 0.0022 (inactive); with XIP peptide (Xip251-270), 0.324. For the same compound, the z-score is -1.47 in assay [2], 1.06 (inactive) in assay [3], -0.384 (inactive) in assay [4] and -0.682 (inactive) in assay [5].
